Structures are written as SMILES. Values joined by “and” are separate entries in the source; they are usually repeats but may differ in a detail not shown here. Equal values may be shown once. The source holds several records for some structures; these can differ, active in one and inactive in another. Active and inactive are the calls of the source. Rule for the calls: active = hit-call score of the fitted dose curve at least 0.9, where 1 is the maximum; inactive = score below 0.9.

The first assay in a line: ATG_AP_2_CIS: Attagene CIS-FACTORIAL HepG2 Assay for human Activator Protein 2 (AP-2) (AID 2282932). Particulars: HepG2 AP-2 cis-reporter, Attagene transcription factor profiling; actives raise or lower the signal. The gist of the method:
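HepG2, transient MRTU transfection, cis-regulated reporters; 24 h compound exposure; RNA isolated, RT-PCR, 6-FAM labelling, HpaI digest, CE fluorescence. DMSO = negative control/baseline, bidirectional fit.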
On to `CCCC(=O)O`, for which the result was inactive.

As for `CCCCCCCC(=O)OC`, the molecule was called inactive.

Take `O=NO`: the call was inactive.

On to `CCCCCCC(CCCCCCCCCCC(=O)OCC(COC(C)=O)OC(C)=O)OC(C)=O` (configuration not stated), for which the molecule was called inactive.

With `NCCOCCOCCN`, the call was inactive.

Broadly, the AC50 is the concentration at which the activity in the assay is half-maximal. As to `CSc1ccc(Oc2ccc(S(N)(=O)=O)cc2CN(C)C)cc1C`, the AC50 is 26.8 µM (active).

`C=CCc1ccc(OC)c(OC)c1`: the result was inactive.

For the molecule `CCCCC(CC)COP(=O)(OCC(CC)CCCC)OCC(CC)CCCC` (configuration not stated), the molecule was called inactive.

Take `O=C(N[C@@H](c1ccccc1)[C@@H]1CCCCN1)c1cccc(C(F)(F)F)c1Cl`: the AC50 is 33 µM (active).

For `CC(=O)OCC(COC(C)=O)OC(C)=O`, the molecule was called inactive.

Take `CN(C)CCCN1c2ccccc2Sc2ccc(Cl)cc21`: the molecule was called inactive.

As to `CC(=O)O[C@]1(C(C)=O)CC[C@H]2[C@@H]3C=C(Cl)C4=CC(=O)[C@@H]5C[C@@H]5[C@]4(C)[C@H]3CC[C@@]21C`, the AC50 was 173 µM (active) and 60.4 µM (active); the molecule was classed as inactive.

Take `NC=O`: the outcome was inactive.

In the case of `CC1(C)C(=O)NC(=O)N1CO`, the call was inactive.

Consider `CC1=C(C)S(=O)(=O)CCS1(=O)=O`, for which the result was inactive.

For `CC(COCC(C)OC(=O)c1ccccc1)OC(=O)c1ccccc1` (configuration not stated), the result was inactive.

In the case of `CCCCCCC(C=O)=Cc1ccccc1`, the call was inactive.

Consider `NC1CCCCC1`, for which the molecule was classed as inactive.

With `CC(=O)S[C@H](C(=O)N[C@H]1Cc2ccccc2[C@H]2CCC[C@@H](C(=O)O)N2C1=O)C(C)C`, the result was inactive.

On to `Cc1c(C)c2c(c(C)c1O)CCC(C)(COc1ccc(CC3SC(=O)NC3=O)cc1)O2` (configuration not stated), for which the molecule was called inactive.

With `C/C=C/c1ccc(OC)cc1`, the molecule was called inactive.

As for `O=Cc1ccccc1C=O`, the outcome was inactive.

With `CCCCCCCCCCCCCCOS(=O)(=O)O`, the outcome was inactive.

On to `Cn1cnc2c1c(=O)[nH]c(=O)n2C`, for which the molecule was classed as inactive.

Turning to `Cc1cc(SC2=C(O)C[C@@](CCc3ccc(N)cc3)(C(C)C)OC2=O)c(C(C)(C)C)cc1CO`, the molecule was classed as inactive.

In the case of `CCCCOC(=O)CCCCC(=O)OCCCC`, the molecule was classed as inactive.

`Nc1nc(=S)c2[nH]cnc2[nH]1`: the molecule was called inactive.

As for `CCN(CC)CCOc1ccc(C(=C(Cl)c2ccccc2)c2ccccc2)cc1`, the AC50 was 11.4 µM (active) and the outcome was inactive.

As for `C#CC(O)C(CC)CCCC` (configuration not stated), the AC50 was 163 µM (active).

A further assay is described as follows: ATG_BRE_CIS: Attagene CIS-FACTORIAL HepG2 Assay for human Bone Morphogenetic Protein (BMP) Response Element (BRE) (AID 2282933). Particulars: HepG2 BMP response element reporter, Attagene transcription factor profiling; actives raise or lower the signal. The gist of the method: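 Gain- or loss-of-signal was derived by bidirectional fitting against DMSO controls. The signal came from reporter mRNA, measured by RT-PCR and capillary electrophoresis, in HepG2 cells transiently carrying multiple reporter units and dosed for 24 h.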
As to `CCCC(=O)O`, the outcome was inactive.

Consider `CCCCCCCC(=O)OC`, for which the molecule was classed as inactive.

Consider `O=NO`, for which the call was inactive.

On to `CCCCCCC(CCCCCCCCCCC(=O)OCC(COC(C)=O)OC(C)=O)OC(C)=O` (configuration not stated), for which the call was inactive.

As to `NCCOCCOCCN`, the outcome was inactive.

Consider `CSc1ccc(Oc2ccc(S(N)(=O)=O)cc2CN(C)C)cc1C`, for which the molecule was classed as inactive.

Consider `C=CCc1ccc(OC)c(OC)c1`, for which the call was inactive.

As to `CCCCC(CC)COP(=O)(OCC(CC)CCCC)OCC(CC)CCCC` (configuration not stated), the molecule was called inactive.

Regarding `O=C(N[C@@H](c1ccccc1)[C@@H]1CCCCN1)c1cccc(C(F)(F)F)c1Cl`, the molecule was classed as inactive.

In the case of `CC(=O)OCC(COC(C)=O)OC(C)=O`, the molecule was called inactive.

For the molecule `CN(C)CCCN1c2ccccc2Sc2ccc(Cl)cc21`, the outcome was inactive.

On to `CC(=O)O[C@]1(C(C)=O)CC[C@H]2[C@@H]3C=C(Cl)C4=CC(=O)[C@@H]5C[C@@H]5[C@]4(C)[C@H]3CC[C@@]21C`, for which the AC50 is 30.1 µM (active) and 43.7 µM (active) and 33.4 µM (active); the result was inactive.

Regarding `NC=O`, the molecule was called inactive.

With `CC1(C)C(=O)NC(=O)N1CO`, the result was inactive.

Regarding `CC1=C(C)S(=O)(=O)CCS1(=O)=O`, the call was inactive.

Turning to `CC(COCC(C)OC(=O)c1ccccc1)OC(=O)c1ccccc1` (configuration not stated), the call was inactive.

As to `CCCCCCC(C=O)=Cc1ccccc1`, the AC50 was 44.9 µM (active) and the molecule was called inactive.

Regarding `NC1CCCCC1`, the molecule was classed as inactive.

`CC(=O)S[C@H](C(=O)N[C@H]1Cc2ccccc2[C@H]2CCC[C@@H](C(=O)O)N2C1=O)C(C)C`: the call was inactive.

`Cc1c(C)c2c(c(C)c1O)CCC(C)(COc1ccc(CC3SC(=O)NC3=O)cc1)O2` (configuration not stated): the result was inactive.

Regarding `C/C=C/c1ccc(OC)cc1`, the call was inactive.

Take `O=Cc1ccccc1C=O`: the result was inactive.

In the case of `CCCCCCCCCCCCCCOS(=O)(=O)O`, the call was inactive.

For the molecule `Cn1cnc2c1c(=O)[nH]c(=O)n2C`, the molecule was called inactive.

As for `Cc1cc(SC2=C(O)C[C@@](CCc3ccc(N)cc3)(C(C)C)OC2=O)c(C(C)(C)C)cc1CO`, the outcome was inactive.

`CCCCOC(=O)CCCCC(=O)OCCCC`: the molecule was classed as inactive.

In the case of `Nc1nc(=S)c2[nH]cnc2[nH]1`, the outcome was inactive.

Take `CCN(CC)CCOc1ccc(C(=C(Cl)c2ccccc2)c2ccccc2)cc1`: the result was inactive.

For `C#CC(O)C(CC)CCCC` (configuration not stated), the call was inactive.

The values above are taken from PubChem BioAssay (EPA / NIEHS).
